Assay outcomes as filed in PubChem BioAssay.
mcGAS RapidFire = mouse cGAS inhibition by mass spec. inhibition, % at 12.5 µM. recombinant mouse cGAS, cGAMP by RapidFire MS. 130,000 compounds, 0.18% hits. AID 1259397. Q8C6L5;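 active = inhibition of cGAS enzyme activity at or above 60%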;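 note: enzyme stimulated by 45 bp dsDNA with ATP and GTP substrates; cGAMP share of summed cGAMP plus half ATP and half GTP signals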
Target sequence (Q8C6L5 whole entry, looked up): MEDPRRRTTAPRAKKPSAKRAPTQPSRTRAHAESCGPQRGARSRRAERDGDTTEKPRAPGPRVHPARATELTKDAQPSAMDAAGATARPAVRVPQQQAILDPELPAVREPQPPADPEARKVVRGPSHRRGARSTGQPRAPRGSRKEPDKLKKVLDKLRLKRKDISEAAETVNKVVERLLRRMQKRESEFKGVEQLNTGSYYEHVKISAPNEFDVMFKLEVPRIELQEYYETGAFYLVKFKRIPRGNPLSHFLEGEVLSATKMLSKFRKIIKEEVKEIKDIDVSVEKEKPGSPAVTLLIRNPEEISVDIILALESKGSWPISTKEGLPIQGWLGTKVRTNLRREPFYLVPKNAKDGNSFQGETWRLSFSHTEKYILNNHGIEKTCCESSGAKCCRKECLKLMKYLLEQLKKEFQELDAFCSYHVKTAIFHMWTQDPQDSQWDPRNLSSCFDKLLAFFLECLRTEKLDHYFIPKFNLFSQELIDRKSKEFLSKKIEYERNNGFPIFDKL
* = called active by the depositor; ! = not confirmed by another sample. Shown is part of a subset that was picked to be rich in hits.

SMILES	mcGAS RapidFire
CN1C2CCC1CN(c1ccncc1Cl)CC2 (stereo unspecified)	-5
CCc1cc(CN2C[C@H](c3cccc(F)c3F)[C@@H]3[C@H]2C2CCN3CC2)[nH]n1	-5
CC[C@@]1(O)C[C@H](O)c2c(cc3c(c2O)C(=O)c2c(O)ccc(O)c2C3=O)[C@H]1C(=O)OC	-9
O=C1NC2(CCNCC2)Nc2ccc(Cl)c(Cl)c21	-8
CC[C@@]1(O)C[C@H](O[C@H]2C[C@H](N(C)C)[C@H](O)[C@H](C)O2)c2c(cc3c(c2O)C(=O)c2c(O)cccc2C3=O)[C@H]1C(=O)OC	98*
O=C(O)COc1cc(Cl)c(Cl)cc1Cl	98*
CC(NCc1ccccc1)c1nc2ccccc2c(=O)n1-c1ccc(Cl)cc1 (stereo unspecified)	-5
Cc1ccccc1-n1cc(C2=CCN(CC(=O)Nc3ccn(C)n3)CC2)cn1	-7
COc1ccc(C)c2sc(N3CCNCC3)nc12	-8
N#CC1C(=N)Oc2c(c(=O)oc3ccccc23)C1c1ccc(OC(=O)N2CCOCC2)cc1 (stereo unspecified)	-10
CC(C)(C)C(=O)NC1CCSC1=O (stereo unspecified)	76*
CN(C)C(=O)On1nnc2ccccc21	-8
CCC(NC)c1nc2ccccc2c(=O)n1-c1cccc(Cl)c1 (stereo unspecified)	-5
CCCNc1ncc(CN2C[C@@H](c3ccccc3)[C@@H]3[C@H]2C2CCN3CC2)cn1	-9
O=C(NCCc1ccccc1)C(C1CCCC1)N1CCN(C(=O)COc2ccc(Cl)cc2)CC1 (stereo unspecified)	-3
O=C(O)c1ccccc1-c1c2cc(Br)c(=O)cc-2oc2[c]([Hg])c(O)c(Br)cc12	99*!
N#Cc1ccccc1NC(=O)c1cccn(Cc2ccccc2F)c1=O	-5
O=c1c2ccccc2[se]n1-c1ccccc1	94*
CC(=O)OCC1=C(C(=O)O)N2C(=O)[C@@H](NC(=O)CCCC(N)C(=O)O)C2SC1 (stereo partly specified)	73*!
CCOc1ccccc1-n1c(C(C)NCc2ccco2)nc2ccccc2c1=O (stereo unspecified)	-3
Cc1cc(C(=O)N2CC[C@H]3CC[C@@H](C2)N3)cc(=O)[nH]1	6
CCCCCCC(C)OC(=O)COc1ccc(Cl)cc1Cl (stereo unspecified)	-8
O=C(Nc1ccncc1)c1cccn(Cc2ccc(F)cc2)c1=O	0
O=C(O)COc1ccccc1	7
COc1ccccc1CC(C)N(C)Cc1cc(=O)c(O)co1 (stereo unspecified)	5
SMILES	mcGAS RapidFire
CCOP(=O)(OCC)C(NC(=O)C(F)(F)F)C(F)(F)F (stereo unspecified)	0
NC(=S)N/N=C\c1coc2ccccc2c1=O	95*
O=C(c1cc([N+](=O)[O-])c[nH]1)C(Cl)(Cl)Cl	-9
Cc1cccc(Cn2cccc(C(=O)Nc3ccc(Cl)c([N+](=O)[O-])c3)c2=O)c1	-3
CCC(C)(C)C(=O)NC1CCSC1=O (stereo unspecified)	6
C[C@]12CCC3[C@@H](CC[C@@]45O[C@@H]4C(O)=C(C#N)C[C@]35C)C1CC[C@@H]2O (stereo partly specified)	-9
O=C(NC1CC1)c1ccnc(N2CCC3(CC2)NCCNC3=O)c1	-8
CCOc1ccnc(N2CCN3CCCC3C2)n1 (stereo unspecified)	-16
Cc1cccnc1CN1CCN(C(=O)COc2cccnc2)CC1	10
O=[N+]([O-])c1ccc(O)c(Cl)c1	9
